Bioassay records from PubChem.
RTF Ca sens inh – cardiac RTF calcium sensitivity inhibitors, primary screen, biochemical, IANBD-TnC fluorescence, EC70 calcium; IANBD-labeled cardiac RTF, Ca2+ fluorescence; AID 493244, 2011; hit rate 0.12% among 340,000; Troponin I, cardiac muscle (Homo sapiens) + Troponin T, cardiac muscle (Homo sapiens) + …; inhibition, % at 7.15 µM;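 active = inhibition above the mean inhibition of all tested compounds plus 3 SD, cut at about 17% in these data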;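 also: assay run at fixed EC70 calcium of 1.6 mM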
IDE act – human IDE activators in live cells, primary screen, fluorescence polarization, HEK cells, FAbeta-B substrate | FAbeta-B cleavage; 0% vehicle, 100% cell-free pure enzyme wells | hit rate 0.073% among 340,000 | activation, % at 5.96 µM | Insulin-degrading enzyme (Homo sapiens), P14735 | AID 493087, 2011;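 active = activation above the mean of all tested compounds plus 3 SD, set per screening campaign, cut at about 17% in these data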
CRFBP-R2 agonist – agonists of CRF-BP/CRF-R2 complex, primary screen, cell-based, HEK293, calcium dye fluorescence, uHTS | AID 588473, 2011 | CRF-binding protein / CRF receptor 2 complex (human) | hit rate 0.46% among 350,000 | calcium dye fluorescence (FLIPR); percent of saturating CRF peptide response | activation, % at 13.2 µM;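 active = activation of at least 50%, plus an integration ratio under a set limit after plate pattern correction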
RTF Ca sens act – cardiac RTF calcium sensitivity activators, primary screen, biochemical, IANBD-TnC fluorescence, EC20 calcium. AID 493008, 2010. Troponin I, cardiac muscle (Homo sapiens) + Troponin T, cardiac muscle (Homo sapiens) + …. hit rate 0.24% among 340,000. activation, % at 7.2 µM. IANBD-labeled TnC RTF fluorescence at EC20 calcium; 0% EC20 calcium, 100% full calcium;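 active = activation above the mean over all tested compounds plus 3 SD, cut at about 30% in these data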;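 also: rise in fluorescence read as greater calcium sensitivity of cardiac thin filaments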
CRFBP-R2 block – antagonists of CRF-BP/CRF-R2 complex, primary screen, cell-based, HEK293, calcium dye fluorescence, uHTS; CRF-induced calcium fluorescence; inhibition, % at 11.8 µM; hit rate 0.59% among 350,000; AID 588475, 2011;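 active = inhibition of the ligand-induced calcium signal above about 50% at the single tested concentration, limit read from the data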
IDE inh – human IDE inhibitors in live cells, primary screen, fluorescence polarization, HEK cells, FAbetaB substrate; Insulin-degrading enzyme (Homo sapiens), P14735; inhibition, % at 5.59 µM; hit rate 0.41% among 320,000; FAbetaB cleavage;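 active = percent inhibition above the average of all tested compounds plus 3 SD, set per screening campaign, cut at about 16% in these data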;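 also: IDE supplied by intact live HEK cells; FP after avidin binding of uncleaved biotin substrate so inhibition keeps polarization high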
Numbers stand for hits; n = inactive; x = no result given. Most compounds without a hit are left out; they make up all but 1.5% or so of the library.

SMILES	RTF Ca sens inh	IDE act	CRFBP-R2 agonist	RTF Ca sens act	CRFBP-R2 block	IDE inh
O=C(NC1=C(Nc2ccc(Cl)cc2)C(=O)c2ccccc2C1=O)c1ccccc1	n	n	n	n	n	n
CCOC(=O)C1=CNS(=O)(=O)NC1c1ccc(Br)cc1F (stereo unspecified)	n	n	n	n	n	x
CCOc1ccc(-c2cc(N3C(=O)Nc4ccccc4N3O)n[nH]2)cc1	n	n	n	n	n	n
O=[N+]([O-])c1ccc2[nH]c(O)c(N=NC3CS(=O)(=O)CC3O)c2c1 (stereo unspecified)	n	n	n	n	n	n
COc1ccc(CNC(=O)CN2CCN(c3ccc(F)cc3)CC2)cc1	n	n	n	n	58	n
CCCc1nnc(NC(=O)Cn2c(=O)oc3cc(Br)ccc32)s1	n	n	79	n	n	n
COC(=O)c1sc(NC(=S)NC(=O)c2ccccc2C)nc1C	n	n	55.7	n	n	n
O=C(CCc1nc2ccccc2c(=O)[nH]1)Nc1ccc(N2CCCCC2)cc1	n	n	n	n	n	17
CC(=O)N1CCc2c(sc(NC(=O)C3CC3)c2-c2nc3ccccc3s2)C1	n	n	n	n	n	n
Cc1cc(/C=C(/C#N)c2nc3ccccc3[nH]2)c(C)n1-c1cc(C(=O)O)cc(C(=O)O)c1	n	n	n	n	n	x
COc1cc(NC(=O)c2csc(-c3ccncc3)n2)cc(C(=O)Nc2cccc(C(F)(F)F)c2)c1	n	n	n	n	n	n
CC(=O)c1ccc(N2CCN(C(=O)CCS(=O)(=O)c3ccc4c(c3)CCN4C(C)=O)CC2)cc1	n	n	n	n	80	n
Cc1ccc(-c2nc(C)sc2CC(=O)Nc2cccc(C)c2C)cc1	n	n	n	n	n	n
O=C(CC1CCC1)NC(c1ccccc1)c1ccccc1	n	n	n	n	n	n
O=C(Nc1ccccn1)c1ccc(C(=O)c2ccccc2)cc1	n	n	n	n	55	n
O=C(Oc1ccccc1F)c1ccc2c(=O)n3c(nc2c1)CCC3	n	n	n	n	99.4	n
CCSc1nnc(NC(=O)CSc2nc3c(c(=O)n2C)SC(C)C3)s1 (stereo unspecified)	n	n	n	n	n	n
CCOCC(=O)Nc1cc(C(=O)Nc2cc(C)cc(C)c2)ccc1Cl	x	x	x	x	x	n
CCc1ccc2[nH]c(C(=O)Nc3ccc4c(c3)OCO4)cc2c1	n	n	n	n	69	n
O=C(N/N=C/c1ccccc1Cl)C1CC1	n	n	n	n	77	n
COC(=O)/C=C1/N/C(=N\c2nc(C)cc(C)n2)N(c2ccc(Cl)cc2)C1=O	n	n	n	n	n	n
CCCN(CCC)S(=O)(=O)c1ccc(C(=O)Nc2nnc(-c3cccc(OC)c3)o2)cc1	n	n	99.9	n	n	n
COC(=O)c1sc(NC(=S)NC(=O)c2cccc(Br)c2)nc1C	n	n	59.8	n	n	n
COc1cccc2c1C(=O)c1c(O)c3c(c(O)c1C2=O)C[C@@](O)(C(=O)CO)C[C@@H]3O[C@H]1C[C@H](N)[C@H](O)[C@H](C)O1	n	n	93.5	209.0	n	n
Nc1ccc(S(N)(=O)=O)cc1N	n	n	n	30	n	n
SMILES	RTF Ca sens inh	IDE act	CRFBP-R2 agonist	RTF Ca sens act	CRFBP-R2 block	IDE inh
COc1cc(N2CCCC2)c(OC)cc1/C=C(/C#N)c1ccc(F)cc1	n	n	n	n	n	n
CC(Oc1ccc(Br)cc1)C(=O)NCC1(N2CCCCC2)CCCCC1 (stereo unspecified)	n	n	n	n	n	n
CCOc1ccc(/C=N/NC(=O)CN2CCCCCCC2)cc1	n	n	n	n	57	n
Cc1ccc(CN2CC(C(=O)N3CCN(S(=O)(=O)c4c(F)cccc4F)CC3)CC2=O)cc1 (stereo unspecified)	n	n	n	n	n	n
O=C(c1ccccc1)c1ccc2c(c1)OCCOCCOCCO2	n	n	n	n	n	n
CC1(C)c2ccccc2N2CC(=O)N(CC(N)=O)C21C (stereo unspecified)	n	n	n	39.7	n	n
